Assay results reported in PubChem BioAssay (EPA / NIEHS).
Results filed as inconclusive are left out. Activity calls are given as the source filed them. Rule for the calls: active = hit-call score of the fitted dose curve at least 0.9, where 1 is the maximum; inconclusive = response in the unintended direction; inactive = score below 0.9.

read-out: organic anion transporter (SLCO1B1), SLCO1B1 (gene 10599); test: CLD_SLCO1B1_48hr: CellzDirect (CLD) Gene Expression Assay for organic anion transporter (SLCO1B1) at 48 hours (AID 2283707)
Protocol: CLD_48hr is a cell-based, multiplexed-readout assay that uses hepatocyte, a human liver primary cell, with measurements taken at 48 hours after chemical dosing in a 96-well plate.CLD_SLCO1B1_48hr is one of 16 assay component(s) measured or calculated from the CLD_48hr assay. It is designed to make measurements of mRNA induction, a form of inducible reporter, as detected with chemiluminescence signals by Quantitative Nuclease Protection Assay (qNPA) technology.Data from the assay component CLD_SLCO1B1_48hr was analyzed at the endpoint, CLD_SLCO1B1_48hr, in the positive analysis fitting direction relative to DMSO as the negative control and baseline of activity. Using a type of inducible reporter, gain-of-signal activity can be used to understand changes in the reporter gene as they relate to the gene SLCO1B1. Furthermore, this assay endpoint can be referred to as a primary readout. To generalize the intended target to other relatable targets, this assay endpoint is annotated to the transporter intended target family, where subfamily is organic anion transporter.
Human hepatocyte cultures were treated daily for two consecutive days with fresh dosing solutions containing appropriate concentrations of the 320 ToxCast chemicals (chemical identities were blinded to CellzDirect and other ToxCast collaborators), vehicle control (0.2% DMSO), and positive control inducers as summarized in Table 1. Due to the large number of treatment groups and chemicals examined, the ToxCast chemicals were divided into two groups (spanning two independent cultures of hepatocytes from separate donor preparations (Hu778: ToxCast plates 1 and 2; Hu776: ToxCast plates 3 and 4). Each preparation of human hepatocyte cultures was treated with respective vehicle control, medium only control, set of six positive controls/reference chemicals for the five hepatic receptor pathways, and a subset of eight of the ToxCast chemicals (indoxacarb, pyrithiobac-sodium, norflurazon, cyhalofop-butyl, methomyl, thiram, acetochlor, and propiconazole). These replicate data, coupled with internal replicates designed within the blinded ToxCast chemical library, provided additional data to evaluate interindividual differences between hepatocyte preparations and their potential impact on chemical profiles.Cell morphology and integrity were evaluated using phase-contrast microscopy as an indicator of hepatocyte cell health (Tyson & Green, 1987). Cultures for each treatment group (i.e., media, vehicle [0.2% DMSO], positive control inducers [multiple concentrations], and the ToxCast chemicals [multiple concentrations]) were observed and cell morphology was assessed relative to vehicle control cultures at each harvest time point (0, 6, 24, or 48 h). […] Images were evaluated at the conclusion of the study to assess changes in cell integrity and account for the effects of chemical exposure on uncharacteristic changes in concentration-dependent gene expression profiles. The results from these determinations of apparent cytotoxicity were annotated (yes/no) alongside the corresponding qNPA data for reference.At the conclusion of each treatment period, hepatocyte cultures (96-well) were washed with 1 volume of HBSS, lysed by addition of 25 ul ArrayPlate lysis buffer (HTG, Tucson, AZ), and 70 ul/well of Denaturation Oil, denatured by incubation at 95C for 10 min, and frozen at approximately -70C until analysis by nuclease protection assay (qNPA) (Roberts et al., 2007). For qNPA analysis, cell lysates were thawed at 50C for approximately 30 min, qNPA probes were added, and samples were incubated at 95C for 10 min to begin the detection process by denaturing the target RNA, dissociating the duplexes and secondary structure hybridization. At the conclusion of the hybridization period, S1 nuclease reagent was added to each sample to digest all nonprotected nucleotides at 50C for 60-90 min. […]

Structure (SMILES)	outcome
COC(=O)NS(=O)(=O)c1ccc(N)cc1	inactive
COc1cc(OC)nc(NC(=O)NS(=O)(=O)c2ncccc2OCC(F)(F)F)n1	inactive
O=P(O)(O)CCCl	inactive
CCOc1cc(C(C)(C)C)ccc1C1COC(c2c(F)cccc2F)=N1 (stereo unspecified)	inactive
COc1ccc(-c2ccccc2)cc1NNC(=O)OC(C)C	inactive
COP(=S)(OC)SCn1nnc2ccccc2c1=O	inactive
Clc1nc(Cl)nc(Nc2ccccc2Cl)n1	inactive
COP(=O)(OC)O/C(C)=C/C(=O)N(C)C	inactive
COC(=O)NC(=S)Nc1ccccc1NC(=S)NC(=O)OC	inactive
O=C(O)c1c(Cl)ccc2cc(Cl)cnc12	inactive
CC(C)=CC1C(C(=O)OCc2coc(Cc3ccccc3)c2)C1(C)C (stereo unspecified)	inactive
CS(=O)(=O)c1cc(C(F)(F)F)ccc1C(=O)c1cnoc1C1CC1	inactive
CC(C)N1C(=O)c2ccccc2NS1(=O)=O	inactive
Clc1cccc(C(Cl)(Cl)Cl)n1	inactive
C=C(C)CN(CC)c1c([N+](=O)[O-])cc(C(F)(F)F)cc1[N+](=O)[O-]	inactive
O=c1n(Cl)c(=O)n(Cl)c(=O)n1Cl	inactive

Structure (SMILES)	outcome
CC(C)C1(C)N=C(c2ncccc2C(=O)O)NC1=O (stereo unspecified)	inactive
CCCC(=NOCC)C1=C(O)CC(CC(C)SCC)CC1=O (stereo unspecified)	inactive
Nc1c(Cl)c(Cl)nc(C(=O)O)c1Cl	inactive
CCN(CC)C(=O)C(C)Oc1cccc2ccccc12 (stereo unspecified)	inactive
Nc1cnn(-c2ccccc2)c(=O)c1Cl	inactive
Nc1c(Cl)c(F)nc(OCC(=O)O)c1Cl	inactive
CSC(=O)c1c(C(F)F)nc(C(F)(F)F)c(C(=O)SC)c1CC(C)C	inactive
N#CN=C1SCCN1Cc1ccc(Cl)nc1	inactive
O=C1C2CC=CCC2C(=O)N1SC(Cl)(Cl)Cl (stereo unspecified)	inactive
CO/N=C(/C1=NOCCO1)c1ccccc1Oc1ncnc(Oc2ccccc2Cl)c1F	inactive
OC(c1ccc(Cl)cc1)(c1ccc(Cl)cc1)C(Cl)(Cl)Cl	inactive
COCC(C)N(C(=O)CCl)c1c(C)csc1C (stereo unspecified)	inactive
Cc1c(COC(=O)[C@@H]2[C@H](/C=C(\Cl)C(F)(F)F)C2(C)C)cccc1-c1ccccc1	inactive
CNC(=O)N(C)c1nnc(C(C)(C)C)s1	inactive
COc1cc(Cl)c(OC)cc1Cl	inactive
